High-throughput results from PubChem.
Rows were chosen to be rich in hits. Some 5.8% of all compounds tested hit in one or more screens of this group.
KB-3-1 tox: KB-3-1 parental cell cytotoxicity; KB-3-1 viability, CellTiter-Glo ATP luminescence, 72 h; Potency, µM (doses to about 46.1 µM), hits mostly cytotoxic; actives 1.4% (n = 400,000); AID 1347075; further: nearly all actives have a fitted effect of over 60% in size
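Cytotoxicity measured as CellTiter-Glo luminescence after 72 h at 37 C. Compound titrations were pinned onto drug-naive KB-3-1 parental adenocarcinoma cells grown in DMEM with 10% FBS, and normalized data fitted to concentration-response curves.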
SW480 rerep: DNA re-replication induction in SW480 cells; AID 624297; actives 1.8% (n = 340,000); Potency, µM (doses to about 46.1 µM), most hits filed as activators; SW480 DNA re-replication, Hoechst DNA content imaging, 48 h; further: nearly all actives have a fitted effect of over 55% in size
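Compounds, transferred as 23 nL by pin tool, were incubated with cells for 48 hr; DNA content per nucleus was then quantified by Hoechst staining and fluorescence plate imaging.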
MCF10A rereplic: DNA re-replication induction in MCF 10a cells; MCF 10A DNA re-replication, Hoechst nuclear intensity, 48 h; Potency, µM (series often up to 46.1 µM), hits mostly activators; actives 2.9% (n = 350,000); AID 624296; further: nearly all actives have a fitted effect of over 50% in size
ALOX12 inh: inhibitors of human 12S-lipoxygenase ALOX12; P18054; purified 12hLO, xylenol orange hydroperoxide absorbance; Potency, µM (doses to about 108 µM), hits mostly inhibitors; actives 1.1% (n = 580,000); AID 1671190
Target sequence (P18054 whole entry, looked up): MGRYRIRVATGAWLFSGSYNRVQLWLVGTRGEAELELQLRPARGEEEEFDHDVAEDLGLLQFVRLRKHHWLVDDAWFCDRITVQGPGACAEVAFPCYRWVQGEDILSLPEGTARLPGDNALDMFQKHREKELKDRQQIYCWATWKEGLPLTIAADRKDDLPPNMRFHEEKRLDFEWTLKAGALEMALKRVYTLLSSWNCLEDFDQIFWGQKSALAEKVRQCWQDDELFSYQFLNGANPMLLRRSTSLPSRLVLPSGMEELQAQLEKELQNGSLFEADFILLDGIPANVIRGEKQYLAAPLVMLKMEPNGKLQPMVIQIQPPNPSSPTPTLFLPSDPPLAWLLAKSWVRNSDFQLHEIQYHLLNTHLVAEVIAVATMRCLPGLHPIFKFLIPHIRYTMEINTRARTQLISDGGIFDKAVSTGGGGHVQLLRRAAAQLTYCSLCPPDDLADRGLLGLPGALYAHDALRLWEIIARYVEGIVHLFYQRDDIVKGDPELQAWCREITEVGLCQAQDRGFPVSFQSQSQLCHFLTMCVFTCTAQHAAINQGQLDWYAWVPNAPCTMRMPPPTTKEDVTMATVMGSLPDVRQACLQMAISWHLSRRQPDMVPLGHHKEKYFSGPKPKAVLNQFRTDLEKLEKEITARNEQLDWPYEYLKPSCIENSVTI
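Purified human 12hLO (150 nM final) in 25 mM Hepes, 0.01% Triton X-100, pH 7.0 was preincubated 15 min at room temperature with compound. Then 40 uM arachidonic acid was added, 30 min. Hydroperoxide was read by Fe-XO absorbance ratio 573/405 nm.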
KB-V1 MDR tox: kills drug-selected multidrug resistant KB-V1 cells; KB-V1 MDR cells viability, CellTiter-Glo, 72 h; Potency, µM (series often up to 46.1 µM), actives largely listed as cytotoxic; actives 3.4% (n = 400,000); further: nearly all actives have a fitted effect of over 60% in size
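Luminescent ATP read-out (CellTiter-Glo, 10 min) measures survival of drug-selected KB-V1 MDR cells after 72 h, 37 degrees C compound exposure. Medium: phenol-red-free DMEM, 10% FBS. Values from fitted concentration-response curves.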
PINK1 expr mod: PINK1 expression modulation; Potency, µM (doses to about 76.6 µM), most hits filed as activators; actives 0.2% (n = 410,000); PINK1 immunofluorescence, high-content cytometry, 24 h; AID 624263; active means well fitted activation curve with a large enough effect; inconclusive means small, poorly fitted or top-dose-only effect; cell line not stated here; further: nearly all actives have a fitted effect of over 65% in size
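Decision-based qHTS: stable cells, 24 h exposure to five compound concentrations, CCCP as control. Fixed cells stained for PINK1 plus nuclear, mitochondrial and cell markers, cytometer read.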
Each line names hits and unclear results; the compound was inactive in the other large screens. Unless noted, the call rests on the fitted dose curve; in most records, active means well fitted curve in the direction sought with a large enough effect; inconclusive means small, poorly fitted or top-dose-only effect, or another doubt; inactive means no such curve, though single readings can be large; an effect the other way counts as inactive or inconclusive.

CCN(CC)CCn1c2ccccc2c2nc3ccc([N+](=O)[O-])cc3cc21	SW480 rerep 21µM, MCF10A rereplic inconclusive
CC(C)(C)NC(=O)CC(NC(=O)c1ccccc1Cl)c1ccccc1 (stereo unspecified)	none (no result: KB-3-1 tox, SW480 rerep, MCF10A rereplic, KB-V1 MDR tox, PINK1 expr mod)
S=C(NCCc1ccccc1)Nc1ccc(Sc2ccc(Br)cc2)cc1	ALOX12 inh 35µM (no result: KB-3-1 tox, SW480 rerep, MCF10A rereplic, KB-V1 MDR tox, PINK1 expr mod)
COC(=O)CC(=O)CSc1nc2c(cc1C#N)CCC2	SW480 rerep inconclusive, MCF10A rereplic 1.6µM, KB-V1 MDR tox inconclusive, PINK1 expr mod inconclusive
COc1cc(C(=O)NC(C)Cn2cccn2)cc(Cl)c1OC (stereo unspecified)	none (no result: KB-3-1 tox, SW480 rerep, MCF10A rereplic, KB-V1 MDR tox, PINK1 expr mod)
COc1ccc(/C(O)=C2\C(=O)C(=O)NC2c2ccc(Cl)cc2)cc1F (stereo unspecified)	ALOX12 inh 11µM (no result: KB-3-1 tox, SW480 rerep, MCF10A rereplic, KB-V1 MDR tox, PINK1 expr mod)
Cc1ccc(C)c(N2CCN(C(=O)CCCOc3cc(=O)n(C)c4ccccc34)CC2)c1	KB-3-1 tox inconclusive, SW480 rerep inconclusive, MCF10A rereplic inconclusive, KB-V1 MDR tox 8.2µM
c1ccc(-c2cc(-c3ccccc3)[o+]c(-c3ccccc3)c2)cc1	ALOX12 inh 16µM (no result: KB-3-1 tox, SW480 rerep, MCF10A rereplic, KB-V1 MDR tox, PINK1 expr mod)
COc1ccc(N=C2NN=C(c3c(C)[nH]c4ccccc34)CS2)cc1	KB-3-1 tox inconclusive, SW480 rerep inconclusive, MCF10A rereplic 18µM, ALOX12 inh inconclusive, PINK1 expr mod inconclusive
COc1cc(-c2n[nH]c(=S)n2-c2ccc(C)cc2)cc(OC)c1OC	ALOX12 inh inconclusive
CCOC(=O)/C(Sc1nc(-c2ccccc2)cc(-c2ccccc2)c1C#N)=C(\C)O	SW480 rerep 12µM, MCF10A rereplic 3.7µM
COc1ccc(CCNC(=O)c2cc3c(=O)n4cccc(C)c4nc3n(CCCN3CCOCC3)c2=N)cc1	SW480 rerep 2.6µM, MCF10A rereplic inconclusive
Cc1cc(=O)oc2cc(OC(C)C(=O)NCc3cccnc3)ccc12 (stereo unspecified)	none (no result: KB-3-1 tox, SW480 rerep, MCF10A rereplic, KB-V1 MDR tox, PINK1 expr mod)
CCOC(=O)[C@]12CCCC=C1N(Cc1ccc3c(c1)OCO3)C(=O)[C@H](CC(=O)N1CCC(c3ccccc3)CC1)C2	KB-3-1 tox inconclusive, KB-V1 MDR tox 23µM (no result: SW480 rerep, MCF10A rereplic)
CCc1nnc(NS(=O)(=O)c2ccc(NC(=S)NC(=O)c3ccc(F)cc3)cc2)s1	ALOX12 inh 22µM
O=C(CCCSc1nc2ccccc2s1)NCc1ccccc1F	none (no result: KB-3-1 tox, SW480 rerep, MCF10A rereplic, KB-V1 MDR tox, PINK1 expr mod)
Cn1c(=O)c2c(ncn2CC(O)COCc2ccccc2F)n(C)c1=O (stereo unspecified)	none (no result: KB-3-1 tox, SW480 rerep, MCF10A rereplic, KB-V1 MDR tox, PINK1 expr mod)
O=C(CN1CCN(Cc2ccccc2Cl)CC1)N=Nc1c(O)[nH]c2ccccc12	KB-V1 MDR tox 15µM, PINK1 expr mod inconclusive
CC(C)CCNC(=O)CCCOc1cc(=O)n(C)c2ccccc12	MCF10A rereplic inconclusive, KB-V1 MDR tox 13µM
COc1cc(C(=O)N2CCCc3ccccc32)cc(OC)c1OC	KB-3-1 tox inconclusive, SW480 rerep inconclusive, MCF10A rereplic 10µM, KB-V1 MDR tox inconclusive
CC1CCCN(Cc2c(O)ccc3c(=O)c(-c4nc5ccccc5s4)c(N)oc23)C1 (stereo unspecified)	KB-3-1 tox inconclusive, SW480 rerep inconclusive, MCF10A rereplic 21µM, KB-V1 MDR tox inconclusive
Cc1ccc(C)c(C(C)NC(=O)CC(C)(C(=O)O)c2ccccc2)c1 (stereo unspecified)	none (no result: KB-3-1 tox, SW480 rerep, MCF10A rereplic, KB-V1 MDR tox, PINK1 expr mod)
OCCOCCn1c(-c2ccccc2)nc(=S)c2c1CCCC2	SW480 rerep inconclusive, ALOX12 inh 39.8µM
O=C1c2ccccc2C(=O)N1CCOCCN1C(=O)c2ccccc2C1=O	none
